Experimental data from PubChem BioAssay AID449762 (Southern Research Specialized Biocontainment Screening …, 2010).
Among all 330,000 compounds or so, about 1,900 (0.58%) were called active. Roughly 4% stayed inconclusive and do not appear here. These entries were drawn from the full list. Results with a measured potency or affinity are listed apart. Values without a mark were called inactive. Rule as the data show it: inconclusive = inhibition above about 70% without an active follow-up result; inactive = below that.

Experiment: M. tuberculosis growth inhibition, HTS (AID 449762);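 also: bacterial growth assessed after seven days of incubation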
Details: M. tuberculosis H37Rv growth inhibition, 7H9 media; at 25 µM; active compounds read high

Structure (SMILES) | inhibition
O=c1cnnc(SCCc2ccccc2)[nH]1 | -11.7%
COc1ccc(-c2nnc3ccc(SC)nn23)cc1 | 12.5%
O=C(O)Cn1ccc2ccccc21 | -3.21%
CC(C)Cn1c(CN2CCN(C)C(CCO)C2)nc2ccccc21 (centres undefined) | -7.61%
CC(=O)Oc1ccc2oc(=O)c3c(c2c1)CCCN3C(=O)CN1CCN(c2ncccn2)CC1 | -4.05%
O=C(CN1CCN(c2ncccn2)CC1)N1CCCc2c1c(=O)oc1ccc(O)cc21 | 6.59%
O=C(NCCNC(=O)c1ccc(Cl)cc1Cl)c1ccccn1 | 0.45%
CCCc1cc(=O)[nH]c(SCC(=O)N2c3ccccc3NC(=O)C2(C)C)n1 | 3.32%
CC1=C(C(=O)N2CCOCC2)C(c2cc(C)cs2)NC(=O)N1 (centres undefined) | 2.64%
Cc1ccc(F)cc1NC(=O)COC(=O)c1ccc2ncsc2c1 | -5.07%
c1ccc(C[C@H]2CN=C(Nc3ccccc3)N2CCCC2CCCCC2)cc1 | 22.3%
c1ccc(C[C@H]2CN=C(Nc3ccccc3)N2CCC2CCCC2)cc1 | 30%
O=C(O)C(Cc1c[nH]c2ccccc12)NS(=O)(=O)c1cccc(Cl)c1Cl (centres undefined) | -3.04%
Cc1ccc(NC(=O)CN(C)CC(=O)Nc2sc3c(c2C(N)=O)CCC3)cc1 | 66.6%
COc1ccc(NC(=O)CN(C)CC(=O)Nc2sc3c(c2C#N)CCC3)cc1 | -8.9%
CC(=O)OC(c1nc2ccccc2c(=O)n1C1CC2(OC1=O)c1ccccc1N1C(=O)C(C)(C)N(O)C12)C(C)C (centres undefined) | -6.29%
Cc1ccc(N2C(=O)NC(=O)/C(=C/C=C/c3ccco3)C2=O)cc1 | 53.8%
Cc1ccc(N2C(=O)NC(=O)/C(=C\C=C\c3ccco3)C2=O)cc1 | -4.11%
Cc1cc(NC(=O)CSCC(=O)N(C)Cc2ccc(F)cc2)no1 | -22.2%
Cc1ccc(-c2csc3ncnc(Nc4ccc(C(=O)O)cc4)c23)cc1 | 6.21%
Fc1ccc(-c2csc3ncnc(Nc4ccc(N5CCOCC5)cc4)c23)cc1 | 28.8%
O=C1c2cccc3c([N+](=O)[O-])c(O)cc(c23)C(=O)N1Nc1ccccc1 | -8.23%
O=C(Nc1ccccc1)NC1CCCCC1 | 7.91%

Structure (SMILES) | inhibition
CCC(=O)N1c2ccc(S(=O)(=O)NCc3ccccc3)cc2CC1C (centres undefined) | 3.62%
COc1ccc(-c2cc(-c3ccccc3)nc(NN)n2)cc1OC | 2.81%
COc1nc(-c2ccccc2)cc(-c2ccccc2)n1 | 11.4%
CC(C)Cn1c(SCC(=O)N2CCc3ccccc3C2)nc2cc(Cl)ccc2c1=O | -3.67%
CCCCN(CC)CCNC(=O)c1cn(C)c(=O)c2c1c1ccccc1n2C | -0.73%
Cc1cc(C)n2nc(CCc3ccccc3)nc2n1 | 0.58%
CCCCCCCC(=O)NNC(=O)c1ccc([N+](=O)[O-])cc1 | 3.14%
CCCCC(=O)NNC(=S)NC(=O)c1cccc([N+](=O)[O-])c1 | 29%
COc1ccc2oc(=O)c(C(=O)NCc3ccc(C)cc3)cc2c1 | -2.24%
COc1cc2c(cc1OC)C1=C(C#N)CCC(=O)N1CC2 | 7.82%
Cc1cc(C)n(-c2nc(Nc3ccccc3)nc(-n3nc(C)cc3C)n2)n1 | 15.3%
CNc1nc(C)nc(-n2nc(C)cc2C)n1 | -0.69%
Cc1cccc(NC(=O)COC(=O)Cc2cccs2)c1C | 4.38%
Cc1ccc(C)c(N2CN(CCC3=CCCCC3)CNC2=S)c1 | -4.98%
C[C@@H]1O[C@@H](O[C@H]2[C@H](Oc3cc(O)c4c(c3)O[C@H](c3ccc(O)cc3)CC4=O)O[C@H](CO)[C@@H](O)[C@@H]2O)[C@H](O)[C@H](O)[C@H]1O | -0.33%
C[C@@H]1O[C@@H](O[C@H]2[C@H](Oc3cc(O)c4c(c3)OC(c3ccc(O)cc3)CC4=O)O[C@H](CO)[C@@H](O)[C@@H]2O)[C@H](O)[C@H](O)[C@H]1O (some centres undefined) | -2.06%
CCCCc1nc2cc(C(=O)N3CCCCC3CCNC(C)=O)ccc2o1 (centres undefined) | 7.94%
CCC(CC)c1nnc(NC(=O)c2cc([N+](=O)[O-])ccc2N2CCOCC2)s1 | 5.48%
CCN1CCN(C(=S)NC(=O)/C=C/c2cccs2)CC1 | -0.91%
NC(=O)NCCC1=CCCCC1 | 7.39%
O=C(NCCC1=CCCCC1)NC1CCCCC1 | 7.21%
O=C1N[C@@H](Cc2c[nH]c3ccccc23)COC(=O)[C@@H](Cc2ccc(F)cc2)C/C=C\C[C@H]1CC(=O)N(CCO)Cc1ccccc1 | 4.64%
COc1ccc(C(CNC(=O)c2ccc(Br)o2)N2CCN(C)CC2)cc1 (centres undefined) | 2.14%

Structure (SMILES) | inhibition
CC(=O)Nc1ccc(NC(=O)C(C)OC(=O)COc2ccc(Nc3ccccc3)cc2)cc1 (centres undefined) | 40.1%
CC(OC(=O)COc1ccccc1Cc1ccccc1)C(=O)N(C)c1ccccc1 (centres undefined) | -4.05%
CN(CC(=O)Nc1ccc(Cl)cc1)C(=O)C1=COCCO1 | -13.8%
Cc1ccc(NS(=O)(=O)c2c(C)[nH]c(C)c2C(=O)N2CCCC2)cc1 | 2.46%
Oc1ccccc1N=N/C(=N/Nc1ccccc1O)c1ccccc1 | 10.4%
N#C/C(=N/Nc1ccccc1[N+](=O)[O-])C(N)=S | -5.6%
COc1ccc(-c2nc(CN3CCCCC3c3cccnc3)c(C)o2)c(F)c1 (centres undefined) | 3.24%
c1ccc(Oc2cccc(OCCCCN3CCCC3)c2)cc1 | 1.38%
CN1CCN(C(=O)c2cnn3c2NC(c2ccccc2)CC3C(F)(F)F)CC1 (centres undefined) | -19.6%
CCN(CC)CCCN(Cc1cc2cc3c(cc2[nH]c1=O)OCO3)C(=S)Nc1ccccc1OC | -4.51%
CCc1ccc(Nc2n[n+](-c3ccccc3)c(-c3ccc(C(=O)O)cc3)s2)cc1 | 4.87%
C[n+]1nc(Nc2ccccc2)sc1-c1ccc(O)cc1 | 4.57%
O=C(NCc1cccs1)c1cc(S(=O)(=O)N2CCOCC2)ccc1N1CCCC1 | 5.48%
Cc1ccccc1CN1CCN(c2ccc(S(=O)(=O)N3CCCC3)cn2)CC1 | -6.22%
COC(=O)C1C(=O)C2=C(CC1C)NC(C)=C(C(=O)OC(C)C)C2c1ccc(C)o1 (centres undefined) | 2.94%
COc1ccc(-n2nnnc2S(=O)(=O)Cc2ccc(C(=O)O)cc2)cc1 | -3.99%
COc1cc(OC)cc(-n2nnnc2SCC(=O)N2CCCC2)c1 | -5.03%
CCCCn1c(C)c(C(=O)O)c2cc(OC)c3ccccc3c21 | 17.8%
COc1cc(C(=O)NCCc2cn3ccc(C)cc3n2)cc(OC)c1OC | -5.75%
CN=c1scc(-c2cccs2)n1/N=C/c1ccccc1O | -8.02%
CN=c1scc(-c2ccccc2F)n1/N=C/c1ccc[nH]1 | 67.8%
C[C@H](CO)N1C[C@H](C)[C@@H](CN(C)Cc2ccc(C(=O)O)cc2)Oc2c(NS(=O)(=O)c3ccc(F)cc3)cccc2C1=O | -2.1%
O=C(NCc1nnc(SCC(=O)N2CCOCC2)o1)c1c(F)cccc1Cl | -6.01%

Structure (SMILES) | inhibition
COc1cccc(OCC(=O)N(C)Cc2nc(-c3cccc(C)c3)no2)c1 | 1.4%
COc1ccc(O)c(C(=O)c2cnn(C(=O)c3cccc(S(=O)(=O)N4CCOCC4)c3)c2)c1 | -2.2%
CCN(CC(=O)NCc1cccs1)C(=O)c1ccc(C)o1 | 2.46%
CCN(CC(=O)NCc1cccs1)C(=O)c1ccc(-c2ccc(F)cc2)o1 | -1.53%
CCOc1ccc(S(=O)(=O)N2CCN(C(=O)CN3C(=O)NC4(CCCC4)C3=O)CC2)cc1 | -3.03%
Cc1oc(C(=O)Nc2ccc(C(=O)O)cc2)cc1COc1ccccc1 | -2.76%
Cc1ccc(OCc2cc(C(=O)Nc3ccccc3)oc2C)cc1 | 0.92%
COc1ccc(CCNC(=O)c2cc(C(C)C)on2)cc1OC | -0.84%
CCc1ccc2c(c1)C(O)(CC(=O)c1cccs1)C(=O)N2 (centres undefined) | 10.1%
Cc1cccc2c1NC(=O)/C2=C\C(=O)c1cccs1 | -9.89%
N#Cc1c(-c2ccccc2)c(-c2ccccc2)nn(CC(=O)NNC(=O)Nc2ccc(Cl)cc2)c1=O | 3.84%
N#Cc1c(-c2ccccc2)c(-c2ccccc2)nn(CC(=O)NNC(=O)Nc2ccccc2)c1=O | -9.35%
COc1ccc(NC(=O)C23CC4CC(CC(Cl)(C4)C2)C3)cc1S(=O)(=O)N1CCOCC1 | 1.2%
COC(=O)Cc1ccc(NC(=O)c2ccc3c(c2)C(=O)N(Cc2ccco2)C3=O)cc1 | -5.45%
CCOC(=O)c1c(NC(=O)CC2SC(N)=NC2=O)sc(C)c1C (centres undefined) | 0.41%
O=S(=O)(NCCN1CCCC1)c1ccc(Br)cc1 | 0.37%
CCOc1ccc(-c2csc(Cn3c(CN4CCN(C)CC4)nc4ccccc4c3=O)n2)cc1 | 8.95%
CN1CCN(Cc2nc3ccccc3c(=O)n2Cc2nc(-c3ccc([N+](=O)[O-])cc3)cs2)CC1 | 3.59%
CCCCN(C(=O)c1ccc(C#N)cc1)c1c(N)n(CCC)c(=O)[nH]c1=O | -1.21%
O=C(CN1CCCCC1)NC(=O)NC1CCCCC1 | -4.76%
